Screening data from PubChem BioAssay.
In the library only some 2.9% were active in any assay of this set; here they are far more common.
SKN-1 inh: inhibitors of C. elegans SKN-1; C. elegans VP596 Pgst-4::GFP/RFP ratio, acrylamide-induced, 24 h; inhibition, % at 21.8 µM; 360,000 compounds, 0.49% hits;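 active = interference check ratio from 0.5 to 1.5 plus GFP to RFP signal ratio inhibition reaching or exceeding a fixed threshold, cut at about 30% in these data, passing the limit was not always enough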
EP2 modulator: modulates human prostaglandin E2 receptor EP2 signaling. induction, % at 25 µM. 260,000 compounds, 0.83% hits. EP2-expressing cells, cAMP HTRF FRET, PGE2 co-stimulation;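 active = compounds whose cAMP rise, as percent of the full-agonist control response, exceeds 60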;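 also: rat C6 glioma line stably carrying human EP2 under a CMV promoter; the protocol text gives 20 µM as final concentration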
Target sequence (P43116 whole entry, looked up): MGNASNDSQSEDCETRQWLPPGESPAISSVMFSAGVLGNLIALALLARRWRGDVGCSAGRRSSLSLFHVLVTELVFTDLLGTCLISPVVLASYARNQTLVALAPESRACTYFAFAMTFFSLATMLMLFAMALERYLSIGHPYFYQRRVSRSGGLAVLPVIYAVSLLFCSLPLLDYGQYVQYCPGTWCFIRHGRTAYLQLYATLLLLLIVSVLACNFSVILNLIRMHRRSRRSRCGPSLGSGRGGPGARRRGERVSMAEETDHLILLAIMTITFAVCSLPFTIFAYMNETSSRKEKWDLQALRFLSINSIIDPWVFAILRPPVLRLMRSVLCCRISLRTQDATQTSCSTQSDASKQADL
PG9 Ab binder: small molecules binding HIV-1 gp120 antibody PG9 | TR-FRET gp120-PG9 antibody binding | inhibition, % at 6.7 µM | 360,000 compounds, 0.43% hits | AID 624416; in the data active = inhibition above about 8.5%
RAM network inh: blocks the yeast RAM network | S. cerevisiae dse1pr::URA3 reporter, 5-FOA growth OD615, 2 d; analog-sensitive cbk1-as2 kinase mutant strain | inhibition, % at 50 µM | 190,000 compounds, 1.8% hits;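 active = inhibition above a set limit, 3 SD over mean compound inhibition, cut at about 8.4% in these data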;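 also: inhibition rescues growth on 5-FOA so higher OD means more RAM inhibition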
NR1D1 modulator: modulators of human Rev-erb alpha DNA binding; P20393; Rev-erbα–FITC-DNA binding, fluorescence polarization, 90 min; activity, % at 10 µM; 370,000 compounds, 0.79% hits; AID 1259318;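 active = activity above about 14%, limit read from the data; passing the limit was not always enough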
PGE2 EP2 inh: EP2 receptor (human) inhibition | 260,000 compounds, 0.52% hits | P43116 | inhibition, % at 25 µM | C6 glioma cells expressing human EP2, cAMP TR-FRET; cells stimulated with saturating PGE2;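 active = percent inhibition above 40 after rounding to a whole number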;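 also: rat C6 glioma host cells with rolipram phosphodiesterase inhibitor present; the protocol text gives 20 µM as final concentration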
NR1D1 mod conf: confirmation of modulators of human Rev-erb alpha DNA binding; shares compounds with NR1D1 modulator; Rev-erb alpha FITC-DNA binding, fluorescence polarization, 90 min; activation, % at 25 µM; 3,000 compounds, 61% hits; AID 1259319;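 active = activation at or above a set limit, or at least 3 SD above the negative control mean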
RORg counter: RORgamma DNA-binding activity, dose-response counter-screen; shares compounds with NR1D1 modulator; purified RORgamma protein-FITC-DNA binding, fluorescence polarization; IC50, µM; 910 compounds, 8% hits;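 active = Compounds whose fitted half-maximal concentration for disrupting protein-DNA binding is below 10 micromolar; the record names Rev-erb in its text, so the target is in doubt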
A number is an active result; - = inactive; . = not tested or not shown.

SMILES	SKN-1 inh	EP2 modulator	PG9 Ab binder	RAM network inh	NR1D1 modulator	PGE2 EP2 inh	NR1D1 mod conf	others
CCCC(=O)N=C1SC2CS(=O)(=O)CC2N1c1ccc(-c2nc3ccc(C)cc3s2)cc1 (stereo not drawn)	-	-	-	-	38.3	-	-
CC(=O)c1csc(NC(=O)c2cc3ccccc3c(=O)s2)n1	.	-	.	.	.	-	.
N/C(=N\OC(=O)c1ccco1)c1cccc([N+](=O)[O-])c1	-	-	-	-	-	-	.
COc1ccc(-c2c(C#N)c(SCC(N)=O)nc3c2CCCC3)cc1	-	-	-	-	68	-	37	RORg counter=-
COc1ccc2nc(NC(=O)C(NS(=O)(=O)c3cccc4nsnc34)C(C)C)sc2c1 (stereo not drawn)	-	-	-	-	31	.	18
CCOC(=O)c1sc(NC(=O)COc2ccccc2OCC)nc1C	.	-	.	.	.	-	.
COc1ccc(-c2ccc(-c3noc(-c4ccccc4F)n3)c(OC)n2)cc1	-	-	-	-	38.0	-	38.8	RORg counter=-
CCOC(=O)c1ccc(NC(=O)c2cccc3c2C(=O)N(CC2CCCO2)C3)cc1 (stereo not drawn)	-	.	-	.	-	.	.
CCN(CC)CCN(Cc1cc2ccc(OC)cc2[nH]c1=O)C(=S)NC	.	-	.	.	.	-	.
CCOc1ccc(NC(=O)C2CCN(c3nc(C)cc(C)n3)CC2)cc1	.	-	.	.	.	-	.
Cn1c2ccccc2n2c(=O)c(Cl)c(-c3ccccc3)c(C#N)c12	-	-	-	-	41.1	-	33.2	RORg counter=-
CN1CCN(c2ccc(NC(=O)c3ccc([N+](=O)[O-])o3)cc2Cl)CC1	-	.	-	.	-	.	.
O=C(NC1CCCC1)C(c1ccccc1)N(Cc1ccc2c(c1)OCO2)C(=O)c1ccco1 (stereo not drawn)	.	-	.	.	.	-	.
COc1ccc2nc(CN(CCCn3ccnc3)Cc3ccc(C)o3)ccc2c1	.	-	.	.	.	-	.
Cc1cc(=O)[nH]c(N2CCN(CC(=O)N3CCCCC3C)CC2)n1 (stereo not drawn)	.	-	.	.	.	.	.
COc1ccc(NC(=O)CSc2nc3c(C)cccc3cc2C#N)cc1	.	-	.	.	.	-	.
Cc1ccc(C2CC(c3cccs3)=NN2C(=O)CSc2nc(=O)n3cc(C)ccc3n2)cc1 (stereo not drawn)	-	.	-	.	26.7	.	18.3
C=C(C)[C@H]1CC=C(C)C(=O)C1	-	.	-	.	-	.	.
COc1cc(/C=C/C(=O)OCC(=O)NCc2ccco2)ccc1OC(F)F	-	.	-	.	-	.	.
O=C(Nc1ccc(F)cc1)Nc1ccc(Oc2ncnc3cc(Cl)ccc23)nc1	-	-	-	.	51	-	-
CCC[C@H]1[C@@H](N(C)Cc2cccs2)CC[C@@]23CCCN2C(=O)CCC[C@@H]13	.	.	.	.	42.9	.	51.9	RORg counter=-
COc1cccc(/C(O)=C2/C(=O)C(=O)N(CCCN3CCOCC3)C2c2ccc(C)o2)c1 (stereo not drawn)	.	-	.	.	.	-	.
CCN1C(=O)CSC1=NC1C2CC3CC(C2)CC1C3 (stereo not drawn)	-	-	-	-	42	-	48	RORg counter=-
O=C(CCCc1nc2ccccc2c(=O)[nH]1)NC1CC2(CCCC2)Oc2ccccc21 (stereo not drawn)	.	-	.	.	.	-	.
Cc1ccccc1-n1cc(C(=O)c2cc(Cl)ccc2O)cc(C#N)c1=O	-	-	-	-	-	-	.
SMILES	SKN-1 inh	EP2 modulator	PG9 Ab binder	RAM network inh	NR1D1 modulator	PGE2 EP2 inh	NR1D1 mod conf	others
CC(C)C(=O)Nc1cccc(-c2nc3ccccc3o2)c1	-	-	-	-	21	-	19
O=C(Cn1[nH]c(=O)c2ccccc2c1=O)OCC(=O)c1ccc(Br)cc1	-	.	-	.	-	.	.
CCn1c(=O)c(C(=O)NNC(=O)Cc2ccccc2)c(O)c2ccccc21	-	.	-	.	33	.	-
COc1ccc(NC(=O)CSc2nnc(-c3cccs3)n2C)c(OC)c1	.	-	.	.	.	-	.
O=C(Nc1ccc(-c2cc3ccccc3oc2=O)cc1)c1ccc(Br)o1	.	-	.	.	.	-	.
Cc1ccc(NC(=S)Nc2ccc(S(=O)(=O)N3CCOCC3)cc2)cc1S(=O)(=O)N1CCOCC1	-	-	-	-	16.6	-	-
Cc1ccc(C)c(CN2C(=O)C3CCCN3c3ccc(C#N)cc32)c1 (stereo not drawn)	-	-	-	-	49	-	36
COC(=O)c1c(-c2cccc3ccccc23)csc1NC(=O)Cc1ccc(OC)c(OC)c1	-	-	-	-	20	-	30
CCCN(CCC)Cc1c(C(=O)N/N=C/c2ccc(C)o2)nnn1-c1nonc1N	-	.	-	.	31	.	-
Cc1c(Cl)cc(C(C)C)c(O)c1CN1CCOCC1	-	.	-	.	42	.	43	RORg counter=-
Cc1cc(NC(=O)c2cccs2)cc(-c2nc3ncccc3o2)c1O	-	.	-	.	71	.	67	RORg counter=-
CCOC(=O)C1Nc2c(F)cc(C)cc2C2c3ccccc3CC12 (stereo not drawn)	-	.	-	.	109	-	44
COc1cccc(-c2nc(CS(=O)(=O)CC(=O)Nc3cccc(C)c3C)c(C)o2)c1	-	-	-	-	19.1	-	-
O=c1[nH]c(=O)n(-c2cccc(Cl)c2)c(O)c1C=NCCO	.	-	.	.	.	-	.
CCOc1ccccc1NC(=O)C(NCCN(C)C)c1ccccc1 (stereo not drawn)	-	-	-	-	-	-	.
COCCn1nnnc1C(c1cc2cc(C)ccc2[nH]c1=O)N1CCCC2(CCCCC2)C1 (stereo not drawn)	.	-	.	.	.	-	.
CCCc1nc2sc(C(=O)OCC)c(N)c2c2c1COC(C)(C)C2	-	-	-	-	47.8	-	25.4
Cc1cc(C(C)c2ccccc2)c(O)c(CN2CCOCC2)c1C (stereo not drawn)	-	-	-	-	33	-	43	RORg counter=-
CCc1nc2sc3c(c2c2nnc(SCC(=O)Nc4nccs4)n12)CCC(C)C3 (stereo not drawn)	.	-	.	.	.	-	.
CCC1c2ccc(C)n2CCN1C(=O)c1cc(=O)c2cc(C)c(C)cc2o1 (stereo not drawn)	.	-	.	.	.	-	.
O=C(NCCn1nc(-c2cccs2)ccc1=O)c1ccccc1F	.	-	.	.	.	-	.
Cc1ccc2[nH]cc(S(=O)(=O)c3ccc(C)c(C)c3)c(=O)c2c1	-	.	-	.	56	.	33	RORg counter=-
COc1ccc(C2=NN(C(=O)CSc3nc(=O)n4cccc(C)c4n3)C(c3ccc(C)cc3)C2)cc1 (stereo not drawn)	-	.	-	.	39.3	.	-
CCOC(Cn1c(SCc2cc(C(C)=O)ccc2OC)nc2ccccc2c1=O)OCC	-	-	-	-	34	-	34	RORg counter=-
O=C1c2cccc3c(N4CCCCC4)ccc(c23)C(=O)N1c1ccc(O)cc1	-	-	-	-	-	-	.
